Screens as filed in PubChem BioAssay.
This is a sample that favours compounds with a hit; in the whole collection about 4.5% have one here.
HDAC3 inh = HDAC3 deacetylase inhibitors, primary screen, biochemical, fluorescence, cell-free homogeneous; hit rate 0.15% among 320,000; inhibition, % at 8.3 µM; AID 2718, 2010; Histone deacetylase 3 (Homo sapiens), O15379; recombinant HDAC3, fluorogenic peptide/trypsin coupled; in the data active means inhibition above about 26%, passing the limit was not always enough; inconclusive means no clear call, values can overlap the other calls
Efflux pump mplx = inhibitors of Candida efflux pumps in yeast, primary screen, S. cerevisiae, Nile Red, multiplex; S. cerevisiae Candida pump triplex; inhibition, % at 10 µM; hit rate 0.44% among 330,000; AID 485275, 2010;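 active means plate passing quality check with inhibition over a set limit, or well fluorescence over plate mean plus 4 SD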;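 further: Nile Red retained in pooled yeast measured as flow cytometry median fluorescence; 0% = buffer negative control and 100% = Enniatin B positive control; higher means more Nile Red kept so more efflux inhibition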
ALR inh = inhibitors of human ALR sulfhydryl oxidase, primary screen, biochemical, H2O2 detection, HRP-luminol luminescence, single point; purified ALR, DTT oxidation; inhibition, % (no concentration beside the values); hit rate 3.8% among 290,000;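 active means mean replicate inhibition above about 79%, with every replicate also reaching it, limit read from the data; inconclusive means only one of the two criteria met; inactive means mean below limit and not every replicate reaching it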
Target sequence (P55789 whole entry, looked up): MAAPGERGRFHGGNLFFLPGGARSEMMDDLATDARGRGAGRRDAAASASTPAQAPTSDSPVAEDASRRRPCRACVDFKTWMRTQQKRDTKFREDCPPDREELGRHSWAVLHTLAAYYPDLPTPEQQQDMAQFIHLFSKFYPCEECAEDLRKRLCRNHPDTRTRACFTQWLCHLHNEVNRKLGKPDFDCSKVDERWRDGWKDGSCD
Rce1 inh = yeast Rce1p protease inhibitors, primary screen, biochemical, fluorescence, cell-free homogeneous; yeast membranes, quenched prenylated peptide cleavage fluorescence; calls only; hit rate 0.27% among 290,000; AID 2563, 2010;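 active means fall in fluorescence gain of 50% or more versus controls, with final raw signal at or below 3038400; inconclusive means same 50% fall but final raw signal above 3038400; inactive means fall in fluorescence gain under 50%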;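 further: plate controls were neutral control wells for no effect and wells lacking membranes for full effect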
Rtt109 Vps75 = inhibitors of C. albicans Rtt109/Vps75 HAT, primary screen, biochemical, ThioGlo CoA-SH fluorescence, plate reader; Histone acetyltransferase RTT109 (Candida albicans (strain SC5314 / ATCC MYA-2876)), …; inhibition, % at 34.9 µM; purified Rtt109/Vps75, 4 h; hit rate 0.16% among 330,000;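 active means inhibition of at least 50% in every replicate; inconclusive means best replicate reaches 50% inhibition but some replicates fall short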
GRK2 aptamer HTS = compounds blocking aptamer binding on GRK2 – biochemical, human GRK2, bead flow cytometry, HTS, primary screen; FAM-aptamer displacement from GRK2; inhibition of aptamer binding, % at 10 µM; hit rate 0.59% among 330,000;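 active means inhibition of aptamer binding above 40%, roughly 3 SD of noise, on plates passing a quality check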;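 further: median bead fluorescence of bound FAM aptamer so fluorescent compounds give negative values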
* = called active by the depositor; i = inactive; ? = inconclusive; · = no result given; + = active, no number.

SMILES | HDAC3 inh | Efflux pump mplx | ALR inh | Rce1 inh | Rtt109 Vps75 | GRK2 aptamer HTS
Cc1ccc(C(C)C)c(OCC(=O)NCC(c2cccs2)N2CCOCC2)c1 (stereo not drawn) | 7.6 | 0.0 | -2.5 | i | 4.3 | 3.0
c1c2c(cc3sc(N4CCCCC4)nc13)OCO2 | 1.4 | -0.1 | 98.7* | i | -1.0 | 1.0
CCc1cccc(CC)c1NC(=O)COC(=O)c1cccc(-c2ccc(OC(C)=O)cc2)c1 | -0.4 | 0.0 | 5.5 | i | 2.4 | 100.0*
COC(Cc1n[nH]c(=S)n1-c1ccccc1)OC | -0.4 | 0.0 | 93.4* | i | 6.4 | 3.0
Cn1cccc1/C=N/NC(=O)Cc1cccs1 | -0.9 | -0.1 | 2.0 | i | · | 0.0
O=C(CSc1ccc(Cl)cc1)N1CCN(c2ncc(C(F)(F)F)cc2Cl)CC1 | 9.3 | -0.1 | -4.8 | i | -24.5 | 0.0
Cc1n[nH]c(=S)n1-c1cccc(Cl)c1 | 2.0 | -0.5 | 94.5* | i | -15.6 | 0.0
O=C(NNC(=S)Nc1ccc(F)cc1)c1cccc([N+](=O)[O-])c1 | 0.4 | -0.2 | · | i | 4.8 | 0.0
CC(C)NC(=O)CSc1c2c(nc3ccccc13)CCCC2 | 4.9 | 0.0 | 75.9* | i | 0.1 | 3.0
COc1ccc(C2/C=C\CN(C(=O)c3ccc(C)cc3)[C@H](Cc3ccccc3)C(=O)N2Cc2ccc(F)cc2)cc1 (stereo partly drawn) | -18.2 | 0.0 | 1.3 | + | 4.4 | 2.0
Cn1ccnc1COc1ccc(/C=N/O)cc1 | -2.2 | 0.0 | · | i | 6.9 | 3.0
CCOC(=O)NC(=O)c1cn(Nc2ccccc2)c(=O)[nH]c1=O | -11.0 | 0.0 | 8.2 | i | -15.1 | 0.0
CNC(=O)CSc1nnc(-c2ccccc2)n1C | · | 0.0 | -0.9 | i | 0.4 | 1.0
O=S(=O)(NC(=NC1CCCCC1)c1ccccc1F)c1ccccc1 | 13.9 | 0.1 | 3.4 | i | 3.0 | 0.0
Cn1c(=O)[nH]c(=O)c2c1nc(SCC(=O)O)n2CCc1ccccc1 | 36.8* | 0.0 | 4.5 | i | 2.4 | 0.0
O=C(CSc1nnc(-c2ccco2)c(-c2ccco2)n1)c1ccccc1 | 13.4 | 0.0 | 98.9* | i | -2.6 | 4.0
COc1cccc(-c2ccc(-c3noc(-c4cccs4)n3)c(OC)n2)c1 | -8.9 | -0.2 | -8.2 | i | -14.6 | 0.0
Cc1ccc([N+](=O)[O-])cc1S(=O)(=O)n1ccnc1C | 3.2 | 0.4 | -16.6 | i | -5.4 | 0.0
COC(=O)/C(=N\Nc1ccc(Cl)cc1)Sc1nnc(-c2ccc(OC)cc2)n1C | 1.2 | 0.3 | 94.6* | i | -0.5 | 0.0
O=S(=O)(c1cc(F)ccc1F)N1CCN(c2ncnc3ccccc23)CC1 | -2.0 | 0.1 | -2.6 | · | 1.8 | 0.0
CCCOC(=O)c1ccc(OC(=O)c2ccco2)cc1 | 32.9* | -3.4 | 5.5 | i | 3.8 | 21.0
CCOC(=O)C1=C(C)N=c2s/c(=C/c3cccc([N+](=O)[O-])c3O)c(=O)n2C1c1ccc(OC)cc1OC (stereo not drawn) | 6.3 | 0.7* | -13.9 | i | -0.1 | 3.0
O=C(NCc1ccncc1)C1=NN(c2ccccc2)C(=O)CC1 | -0.2 | 0.2 | 93.9* | i | 0.9 | 0.0
Cc1ccc(/C=N/n2c(-c3ccccc3)n[nH]c2=S)cc1 | -0.4 | -0.2 | -6.4 | i | 4.4 | 0.0
Cc1nnc(N2C(=O)C(O)=C(C(=O)c3ccco3)C2c2ccc(C(C)(C)C)cc2)s1 (stereo not drawn) | 9.7 | 0.0 | 97.1* | i | 14.6 | 0.0
CN(C)S(=O)(=O)c1cccc(-c2cn3cc(Cl)ccc3n2)c1 | 0.1 | 0.1 | 98.4* | i | 4.7 | 0.0
COC1CCN(C(=O)c2cc(COc3ccc(-n4cncn4)cc3)on2)CC1 | -4.6 | 0.2 | -38.3 | i | -2.4 | 1.0
CC(=O)c1c(C)[nH]c(C(=O)OCc2ccc(Br)cc2)c1C | 0.6 | 0.2 | -17.3 | + | 12.2 | 0.0
CC(C)(C)NC(=O)C(c1ccco1)N(Cc1ccc2c(c1)OCO2)C(=O)c1snc(C(N)=O)c1N (stereo not drawn) | 5.1 | 0.1 | -0.2 | i | 5.8 | 0.0
